HTR5A ag: HTR5A agonism, opioid heterodimer counter-screen. P47898. HTR5A agonist assay, luminescence, cell-based. activation, % at 9.3 µM. 340,000 compounds, 0.61% hits. AID 504692; in the data active means activation mostly above about 9.5%, no sharp cut-off; inactive means mostly below about 7.6%
Target sequence (P47898 whole entry, looked up): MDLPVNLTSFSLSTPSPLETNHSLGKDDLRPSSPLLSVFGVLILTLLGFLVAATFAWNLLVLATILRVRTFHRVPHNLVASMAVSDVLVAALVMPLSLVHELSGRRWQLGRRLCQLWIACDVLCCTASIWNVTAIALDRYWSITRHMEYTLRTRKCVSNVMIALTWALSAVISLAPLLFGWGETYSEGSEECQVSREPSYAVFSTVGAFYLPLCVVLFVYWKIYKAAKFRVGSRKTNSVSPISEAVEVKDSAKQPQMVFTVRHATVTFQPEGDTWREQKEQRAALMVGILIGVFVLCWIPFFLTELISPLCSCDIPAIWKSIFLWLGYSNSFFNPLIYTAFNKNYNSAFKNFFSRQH
MOR-DOR inv ag: inverse agonists of human mu-delta opioid receptor heterodimerization; P35372+P41143; cell-based MOR-DOR heterodimer luminescence, inverse agonism; inhibition, % at 9.3 µM; 340,000 compounds, 0.21% hits; in the data active means inhibition above about 22%, passing the limit was not always enough
HTR5A inv ag: counter-screen for OPRM1-OPRD1 inverse agonists: human HTR5A inverse agonism; P47898; HTR5A cell line, luminescence; inhibition, % at 9.3 µM; 340,000 compounds, 0.083% hits; in the data active means inhibition mostly above about 23%, no sharp cut-off; inactive means mostly below about 18%
sPLA2-III inh: Blocks human group III sPLA2 activity; QFRET BODIPY PC-A2 liposome hydrolysis, fluorescence; inhibition, % at 12.2 µM; 370,000 compounds, 0.56% hits; AID 743126;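 active means inhibition above mean plus 3 SD of compounds lying within the high and low control bounds, cut at about 19% in these data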
HTR2A ag: agonists of mouse serotonin 5-HT2A receptor (HTR2A); 360,000 compounds, 0.66% hits; AID 624169; P35363; CHO-K1 mHTR2A beta-arrestin complementation, luminescence; percent of 30 µM serotonin response; activation, % at 7.6 µM;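 active means activation above a run cutoff, the mean activation of all tested compounds plus 3 SD, cut at about 14% in these data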
MOR-DOR ag-1: OPRM1-OPRD1 heterodimerization agonism; cells, luminescence; activation, % at 9.3 µM; 340,000 compounds, 0.3% hits; AID 504326
MOR-DOR ag-2: counter-screen for HTR5A agonists: OPRM1-OPRD1 heterodimerization agonism; shares compounds with HTR5A ag; U2OS counter-screen cells, complementation luminescence, 3 h; activation, % at 9.3 µM; 800 compounds, 13% hits; AID 504913
HTR5A ag confirm: HTR5A (human) agonism, confirmation. 800 compounds, 17% hits. shares compounds with HTR5A ag. activation, % at 9.3 µM. HTR5A agonist cell assay, luminescence; in the data active means activation above about 17%
Large screens that a line does not name were inactive (follow-up assays come after a bar, where shown). An excerpt weighted towards active compounds, which were near 2.2% of everything screened. Unless noted, no stated cut-off is given here; in the data, active means activation above about 18%; inactive means the rest.

O=c1c(Cc2ccc(F)cc2)c(O)ccn1Cc1ccc(F)cc1	none
O=S(=O)(c1ccc(CN2CCOCCOCCN(Cc3ccc(S(=O)(=O)C(F)(F)F)cc3)CCOCC2)cc1)C(F)(F)F	none (no result: HTR5A ag, MOR-DOR inv ag, HTR5A inv ag, HTR2A ag, MOR-DOR ag-1)
O=C(CCN1C(=O)c2ccccc2C1=O)OCN1C(=O)c2ccccc2C1=O	none
COc1ccc(-c2nnc3n2N=C(c2cccc([N+](=O)[O-])c2)CS3)cc1	none (no result: HTR5A ag, MOR-DOR inv ag, HTR5A inv ag, HTR2A ag, MOR-DOR ag-1)
C[C@@H]1OC(C2CCCCC2)N(C)[C@H]2C[C@H]3c4cc(N5CCOCC5)ccc4CCN3C[C@@H]12 (stereo partly specified)	none (no result: HTR5A ag, MOR-DOR inv ag, HTR5A inv ag, HTR2A ag, MOR-DOR ag-1)
COc1ccc(CN[C@@H]2CC[C@@]34CCCN3C(=O)CCC[C@H]4C2)cc1OC	none (no result: HTR5A ag, MOR-DOR inv ag, HTR5A inv ag, HTR2A ag, MOR-DOR ag-1)
O=C(Nc1ccc(Nc2ccccc2)cc1)c1c(F)c(F)c(F)c(F)c1F	HTR5A ag 16 | MOR-DOR ag-2 inactive | HTR5A ag confirm inactive
COC(=O)C1=C(C)N(Cc2ccc(C(F)(F)F)cc2)C(=NCc2ccccc2C(F)(F)F)NC1c1ccccc1C(F)(F)F (stereo unspecified)	none (no result: HTR5A ag, MOR-DOR inv ag, HTR5A inv ag, HTR2A ag, MOR-DOR ag-1)
CNC12CCc3cc(OC)c(OC)c(c31)-c1cc3c(cc1C2)OCO3 (stereo unspecified)	none (no result: HTR5A ag, MOR-DOR inv ag, HTR5A inv ag, HTR2A ag, MOR-DOR ag-1)
O=c1c(Cc2ccc(F)cc2)c(O)ccn1Cc1ccc(Cl)cc1Cl	HTR5A ag 20 | MOR-DOR ag-2 inactive | HTR5A ag confirm 47
COc1ccc(/C(N)=N/OC(=O)c2cccc([N+](=O)[O-])c2C)cc1OC	none (no result: sPLA2-III inh)
CCCCCCCCNS(=O)(=O)/C=C/c1ccc(OC)cc1CNC(=O)OC(C)(C)C	none (no result: HTR5A ag, MOR-DOR inv ag, HTR5A inv ag, HTR2A ag, MOR-DOR ag-1)
CCOc1ccc(C=Nn2c(-c3cccc(OC(C)C)c3)n[nH]c2=S)cc1	none (no result: HTR5A ag, MOR-DOR inv ag, HTR5A inv ag, HTR2A ag, MOR-DOR ag-1)
NC1=NC(=O)/C(=C/c2cn(Cc3ccccc3)c3ccccc23)S1	HTR5A ag 16 | MOR-DOR ag-2 inactive | HTR5A ag confirm 17
COc1ccc(NC(=O)CSc2nc3ccccc3c(=O)[nH]2)cc1S(N)(=O)=O	HTR5A ag 21 | MOR-DOR ag-2 inactive | HTR5A ag confirm inactive
CCCCCCCCN1C(=O)N2Cc3ccccc3C2CS1(=O)=O (stereo unspecified)	none (no result: HTR5A ag, MOR-DOR inv ag, HTR5A inv ag, HTR2A ag, MOR-DOR ag-1)
Cc1ccnc(NC(=O)c2cccc3ccccc23)c1	HTR5A ag 17 | MOR-DOR ag-2 inactive | HTR5A ag confirm inactive
CC(C)(C)c1ccc(C(=O)O/N=C(\N)c2ccccn2)cc1	HTR5A ag 57 | MOR-DOR ag-2 inactive | HTR5A ag confirm inactive
Cc1c(NC(=O)Oc2ccccc2)sc(=S)n1C	HTR5A ag 15 | MOR-DOR ag-2 inactive | HTR5A ag confirm 43
CCN(CC)C(=O)CC[C@H]1CC[C@]2(CCCN(C(=O)C(C)(C)C)C2)O1	none (no result: HTR5A ag, MOR-DOR inv ag, HTR5A inv ag, HTR2A ag, MOR-DOR ag-1)
CN(CCCOC(=O)c1cc2ccccc2o1)C1CN(Cc2cn(Cc3ccc([N+](=O)[O-])cc3)nn2)S(=O)(=O)C1 (stereo unspecified)	none (no result: HTR5A ag, MOR-DOR inv ag, HTR5A inv ag, HTR2A ag, MOR-DOR ag-1)
CC(C)(c1ccccc1)c1ccc(OCCN2CCOCC2)cc1	HTR5A ag 14 | MOR-DOR ag-2 128 | HTR5A ag confirm inactive
Cc1ccc(C(=O)N/C(=C\c2cccs2)C(=O)NCCc2c[nH]c3ccccc23)cc1C	HTR5A ag 19 | MOR-DOR ag-2 inactive | HTR5A ag confirm 38
COc1cc(-c2nnc(SCC(=O)N3C(C)CCCC3C)o2)cc(OC)c1OC (stereo unspecified)	none (no result: HTR5A ag, MOR-DOR inv ag, HTR5A inv ag, HTR2A ag, MOR-DOR ag-1)
CCCC/C=C1/[C@@H](CC)N(Cc2ccc(OC)cc2OC)C2=N[C@@H](c3ccccc3)CC(=O)N21	none (no result: HTR5A ag, MOR-DOR inv ag, HTR5A inv ag, HTR2A ag, MOR-DOR ag-1)
C#CC(=O)CC1(CN(Cc2ccccc2)C(=O)OC(C)(C)C)CCCCC1	HTR5A ag 17 | MOR-DOR ag-2 34 | HTR5A ag confirm inactive
COc1ccc(OCC(C)CN2CCC(C(O)(c3ccccc3)c3ccccc3)CC2)cc1 (stereo unspecified)	none (no result: HTR5A ag, MOR-DOR inv ag, HTR5A inv ag, HTR2A ag, MOR-DOR ag-1)
CCCCCCCCCCOC(=O)Cn1c(COc2ccccc2OC)[n+](C)c2ccccc21	HTR5A ag 14 | MOR-DOR ag-2 37 | HTR5A ag confirm inactive
CN(C)S(=O)(=O)c1ccc(NC(=O)COc2cccc3c2OC(C)(C)C3)cc1	HTR5A ag 24 | MOR-DOR ag-2 inactive | HTR5A ag confirm 46
COc1cc(C(=O)O)ccc1OCc1ccncc1	HTR5A ag 16 | MOR-DOR ag-2 inactive | HTR5A ag confirm inactive
COc1ccc(-c2nc(-c3ccccc3)c(-c3cccs3)[nH]2)cc1OC	none
CCOc1ccc(NC(=S)N2CCCN(Cc3cccc(Cl)c3)C2)cc1	none
O=C(N/N=C1\CCCc2ccccc21)c1ccccc1[N+](=O)[O-]	HTR5A ag 15 | MOR-DOR ag-2 inactive | HTR5A ag confirm inactive
O=C(Nc1ccc(F)cc1)OCc1cn(Cc2ccccc2C(F)(F)F)nn1	none (no result: HTR5A ag, MOR-DOR inv ag, HTR5A inv ag, HTR2A ag, MOR-DOR ag-1)
Cc1cc(C)c(C(=O)Nc2ccc(Br)c(C(F)(F)F)c2)c(C)c1	HTR5A ag 18 | MOR-DOR ag-2 inactive | HTR5A ag confirm inactive
O=C(N/N=C/c1ccco1)c1cccc(NC(=O)c2cccc(Cl)c2)c1	HTR5A ag 24 | MOR-DOR ag-2 26 | HTR5A ag confirm inactive
NNS(=O)(=O)c1ccc(Sc2ccccn2)c([N+](=O)[O-])c1	HTR5A ag 15 | MOR-DOR ag-2 inactive | HTR5A ag confirm inactive
COc1ccc(NC(=S)N2CCCN(Cc3cccc(Cl)c3)C2)cc1	HTR5A ag 48 | MOR-DOR ag-2 167 | HTR5A ag confirm inactive
COc1ccc(C2C(C(=O)c3ccc(C)o3)=C(O)C(=O)N2Cc2cccnc2)cc1 (stereo unspecified)	HTR5A ag 15 | MOR-DOR ag-2 182 | HTR5A ag confirm inactive
CN1CCCCC(NC(=O)c2c(F)cccc2F)C1=O (stereo unspecified)	none (no result: HTR5A ag, MOR-DOR inv ag, HTR5A inv ag, HTR2A ag, MOR-DOR ag-1)
C[C@H]1[C@@H](OC(=O)NCc2ccccc2Cl)CC[C@@]23CCCN2C(=O)CCC[C@@H]13	none (no result: HTR5A ag, MOR-DOR inv ag, HTR5A inv ag, HTR2A ag, MOR-DOR ag-1)
COc1ccc(C2C3=C(CCCC3=O)Nc3c(-c4ccccc4)c(C)nn32)cc1 (stereo unspecified)	none (no result: sPLA2-III inh)
CC1Cc2ccccc2N1C(=O)COC(=O)c1ccc(Cl)c(S(=O)(=O)N2CCOCC2)c1 (stereo unspecified)	HTR5A ag 24 | MOR-DOR ag-2 inactive | HTR5A ag confirm inactive
Cc1ccc(-c2nc(NC(=O)c3nn(C)cc3[N+](=O)[O-])sc2C)cc1C	HTR5A ag 17 | MOR-DOR ag-2 24 | HTR5A ag confirm inactive
COC(=O)[C@]12C[C@H](CC(=O)N3CCN(C(=O)c4ccco4)CC3)C(=O)N(CCc3ccc(OC)c(OC)c3)C1=C[C@H](C(C)(C)C)O[C@@H]2C	none (no result: HTR5A ag, MOR-DOR inv ag, HTR5A inv ag, HTR2A ag, MOR-DOR ag-1)
COc1ccc(-c2nn(-c3ccccc3)cc2/C=C/C(=O)N(C)CC(=O)Nc2cccc(F)c2)cc1OC	HTR5A ag 15 | MOR-DOR ag-2 inactive | HTR5A ag confirm inactive
C=C1CCc2c([nH]c3ccc(OCC(C)C)cc23)C1=O	HTR5A ag 22 | MOR-DOR ag-2 inactive | HTR5A ag confirm inactive
Cc1cccc2sc(NNC(=O)C3COc4ccccc4O3)nc12 (stereo unspecified)	none
COc1cccc(NC(=S)N2CCCN(Cc3ccc(F)cc3)C2)c1	HTR5A ag 33 | MOR-DOR ag-2 inactive | HTR5A ag confirm 26
COc1ccccc1NC(=O)CCN1CCN(Cc2ccccc2)CC1	HTR5A ag 21 | MOR-DOR ag-2 inactive | HTR5A ag confirm inactive
